Data: PubChem BioAssay AID1159580 (chemical genetic matrix, 2015)
Among all 5,500 compounds or so, about 2,000 (36%) were called active. About 18% were inconclusive and are not listed. No stated cut-off is given here; in the data, active means normalized growth mostly below about 0.91 (no sharp cut-off); inconclusive means no clear call, values can overlap the other calls; inactive means mostly above about 0.92. Some of the results follow.

Test: chemical genetic growth profiling, strain panel (AID 1159580);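 further: tested at 20 µM; growth read once vehicle control cultures reached saturation at 30 °C; 1 = growth at the plate median or of vehicle wells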
Conditions: growth OD

Measured: normalized growth

COc1cccc2c1CCC1=CC(=O)CC[C@@]12C
inactive: S. cerevisiae deletion strains, locus YJR075W, strain HOC1, stronger effect = lower value 0.973 | S. cerevisiae deletion strains, locus YKL009W, strain mrt4, stronger effect = lower value 0.98 | S. cerevisiae deletion strains, locus YKL068W, stronger effect = lower value 1 | S. cerevisiae deletion strains, locus YKL085W, strain MDH1 (second series), stronger effect = lower value 0.982 | S. cerevisiae deletion strains, locus YKL085W, strain MDH1, stronger effect = lower value 0.982 | S. cerevisiae deletion strains, locus YKL160W, strain elf1, stronger effect = lower value 1 | S. cerevisiae deletion strains, locus YKL190W, strain CNB1, stronger effect = lower value 1.01 | S. cerevisiae deletion strains, locus YKR001C, strain vps1, stronger effect = lower value 0.986 | S. cerevisiae deletion strains, locus YKR026C, strain gcn3, stronger effect = lower value 0.994 | S. cerevisiae deletion strains, locus YKR091W, strain srl3, stronger effect = lower value 0.998 | S. cerevisiae deletion strains, locus YLL001W, strain dnm1, stronger effect = lower value 1 | S. cerevisiae deletion strains, locus YLL026W, stronger effect = lower value 0.992 | S. cerevisiae deletion strains, locus YLL041C, strain sdh2, stronger effect = lower value 0.995 | S. cerevisiae deletion strains, locus YLR027C, strain aat2, stronger effect = lower value 1.01 | S. cerevisiae deletion strains, locus YLR039C, strain RIC1, stronger effect = lower value 1.1 | S. cerevisiae deletion strains, locus YLR058C, strain SHM2, stronger effect = lower value 0.993 | S. cerevisiae deletion strains, locus YLR102C, strain apc9, stronger effect = lower value 0.993 | S. cerevisiae deletion strains, locus YLR221C, strain rsa3, stronger effect = lower value 0.988 | S. cerevisiae deletion strains, locus YLR258W, strain gsy2, stronger effect = lower value 0.999 | S. cerevisiae deletion strains, locus YLR262C, strain YPT6 (second series), stronger effect = lower value 1.05 | S. cerevisiae deletion strains, locus YLR262C, strain YPT6, stronger effect = lower value 1.1 | S. cerevisiae deletion strains, locus YLR268W, strain sec22, stronger effect = lower value 0.973 | S. cerevisiae deletion strains, locus YLR320W, strain mms22, stronger effect = lower value 1 | S. cerevisiae deletion strains, locus YLR330W, strain CHS5, stronger effect = lower value 0.998 | S. cerevisiae deletion strains, locus YLR342W, strain FKS1 (second series), stronger effect = lower value 0.941 | S. cerevisiae deletion strains, locus YLR342W, strain FKS1, stronger effect = lower value 0.997 | S. cerevisiae deletion strains, locus YLR357W, strain rsc2, stronger effect = lower value 1.02 | S. cerevisiae deletion strains, locus YLR370C, strain arc18, stronger effect = lower value 0.99 | S. cerevisiae deletion strains, locus YLR371W, strain rom2, stronger effect = lower value 0.988 | S. cerevisiae deletion strains, locus YLR384C, strain iki3, stronger effect = lower value 1.02 | S. cerevisiae deletion strains, locus YLR418C, strain cdc73, stronger effect = lower value 0.9 | S. cerevisiae deletion strains, locus YML016C, strain PPZ1, stronger effect = lower value 0.989 | S. cerevisiae deletion strains, locus YML032C, strain rad52, stronger effect = lower value 0.988 | S. cerevisiae deletion strains, locus YML120C, strain ndi1, stronger effect = lower value 0.988 | S. cerevisiae deletion strains, locus YML124C, strain tub3, stronger effect = lower value 0.988 | S. cerevisiae deletion strains, locus YMR058W, strain fet3, stronger effect = lower value 1 | S. cerevisiae deletion strains, locus YMR078C, strain ctf18, stronger effect = lower value 0.985 | S. cerevisiae deletion strains, locus YMR125W, strain sto1, stronger effect = lower value 1 | S. cerevisiae deletion strains, locus YMR129W, stronger effect = lower value 0.991 | S. cerevisiae deletion strains, locus YMR205C, strain PFK2, stronger effect = lower value 1 | S. cerevisiae deletion strains, locus YMR223W, strain ubp8, stronger effect = lower value 0.964 | S. cerevisiae deletion strains, locus YMR231W, strain pep5, stronger effect = lower value 1 | S. cerevisiae deletion strains, locus YMR263W, strain SAP30, stronger effect = lower value 0.978 | S. cerevisiae deletion strains, locus YMR307W, strain GAS1, stronger effect = lower value 0.957 | S. cerevisiae deletion strains, locus YNL067W, strain RPL9B, stronger effect = lower value 0.984 | S. cerevisiae deletion strains, locus YNL071W, strain lat1, stronger effect = lower value 1 | S. cerevisiae deletion strains, locus YNL128W, strain TEP1, stronger effect = lower value 1.01 | S. cerevisiae deletion strains, locus YNL153C, strain GIM3, stronger effect = lower value 0.989 | S. cerevisiae deletion strains, locus YNL209W, strain ssb2, stronger effect = lower value 1.02 | S. cerevisiae deletion strains, locus YNL233W, strain BNI4, stronger effect = lower value 0.988 | S. cerevisiae deletion strains, locus YNL248C, strain rpa49, stronger effect = lower value 1.01 | S. cerevisiae deletion strains, locus YNL250W, strain rad50, stronger effect = lower value 0.997 | S. cerevisiae deletion strains, locus YNL271C, strain bni1, stronger effect = lower value 0.985 | S. cerevisiae deletion strains, locus YNL298W, strain CLA4, stronger effect = lower value 0.969 | S. cerevisiae deletion strains, locus YNL307C, strain MCK1, stronger effect = lower value 0.933 | S. cerevisiae deletion strains, locus YNL322C, strain KRE1 (second series), stronger effect = lower value 1.01 | S. cerevisiae deletion strains, locus YNL322C, strain KRE1, stronger effect = lower value 1 | S. cerevisiae deletion strains, locus YNR049C, strain mso1, stronger effect = lower value 1.02 | S. cerevisiae deletion strains, locus YNR052C, strain pop2, stronger effect = lower value 0.996 | S. cerevisiae deletion strains, locus YOL006C, strain TOP1, stronger effect = lower value 0.863 | S. cerevisiae deletion strains, locus YOL012C, strain htz1 1.1 | S. cerevisiae deletion strains, locus YOL147C, strain pex11, stronger effect = lower value 0.982 | S. cerevisiae deletion strains, locus YOR001W, strain rrp6, stronger effect = lower value 1.02 | S. cerevisiae deletion strains, locus YOR061W, strain CKA2, stronger effect = lower value 0.996 | S. cerevisiae deletion strains, locus YOR069W, strain VPS5, stronger effect = lower value 1 | S. cerevisiae deletion strains, locus YOR070C, strain gyp1, stronger effect = lower value 1 | S. cerevisiae deletion strains, locus YOR080W, strain dia2, stronger effect = lower value 1 | S. cerevisiae deletion strains, locus YOR083W, strain WHI5, stronger effect = lower value 1.01 | S. cerevisiae deletion strains, locus YOR106W, strain vam3, stronger effect = lower value 1.01 | S. cerevisiae deletion strains, locus YOR136W, strain idh2, stronger effect = lower value 0.992 | S. cerevisiae deletion strains, locus YOR144C, strain elg1, stronger effect = lower value 0.991 | S. cerevisiae deletion strains, locus YOR184W, strain ser1, stronger effect = lower value 0.913 | S. cerevisiae deletion strains, locus YOR265W, strain rbl2, stronger effect = lower value 1 | S. cerevisiae deletion strains, locus YOR270C, strain vph1, stronger effect = lower value 0.915 | S. cerevisiae deletion strains, locus YOR290C, strain snf2, stronger effect = lower value 1.02 | S. cerevisiae deletion strains, locus YOR316C, strain cot1, stronger effect = lower value 0.99 | S. cerevisiae deletion strains, locus YPL051W, strain arl3, stronger effect = lower value 1 | S. cerevisiae deletion strains, locus YPL055C, strain LGE1, stronger effect = lower value 0.946 | S. cerevisiae deletion strains, locus YPL078C, strain atp4, stronger effect = lower value 1 | S. cerevisiae deletion strains, locus YPL106C, strain sse1, stronger effect = lower value 1.02 | S. cerevisiae deletion strains, locus YPL240C, strain hsp82, stronger effect = lower value 0.995 | S. cerevisiae deletion strains, locus YPL241C, strain CIN2, stronger effect = lower value 1 | S. cerevisiae deletion strains, locus YPR119W, strain clb2, stronger effect = lower value 0.989 | S. cerevisiae deletion strains, locus YPR141C, strain kar3, stronger effect = lower value 0.997 | S. cerevisiae deletion strains, locus YPR163C, strain tif3, stronger effect = lower value 0.979 | S. cerevisiae deletion strains, locus YPR167C, strain met16, stronger effect = lower value 0.983 | S. cerevisiae deletion strains, strain wtn01, stronger effect = lower value 0.96 | S. cerevisiae strains, strain wild type, stronger effect = lower value 1.01
